# High-throughput results: PubChem BioAssay, National Center for Advancing Translational Sciences (NCATS)
# Compounds with a hit are over-represented: about 21% of the library has one in this group of screens.
# NS1 function inh: blocks influenza NS1 protein function. Potency, µM (titrated, usually from 46.1 µM), for inactives: at the top dose activity, positive = more growth. 270,000 compounds, 0.4% hits. AID 2326; calls by dose curve; also: potency is read from the fitted curve at half-maximal effect; actives are rising curves; nearly all actives have a fitted effect of over 50% in size
#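 A cell-based growth assay was used: compounds that relieve NS1-induced slow growth of budding yeast raise OD600. Assay medium was yeast nitrogen base with ammonium sulphate and -URA supplement, pH 6.0, with 2% galactose.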
# Pf growth 96h: P. falciparum growth inhibition at 96 hour, primary screen for plastid delayed-death inhibitors. P. falciparum luciferase reporter growth, 96 h. Potency, µM (highest dose often 28.7 µM), without a hit: at the top dose activity change, negative = inhibition, most hits filed as inhibitors. 320,000 compounds, 6.9% hits; also: potency is read from the fitted curve at half-maximal effect; % is scaled to controls: 0 for no effect and ±100 for the full control effect
#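 Two parasite generations (96 h, 37 C, 5% CO2) of compound exposure in infected erythrocytes (0.05% parasitemia, 2% hematocrit). Luciferase-reporter P. falciparum; decreased luminescence indicates inhibited growth, aimed at apicoplast-acting delayed death.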
# SARS PLpro yeast: inhibitors of SARS-CoV papain-like protease in yeast. S. cerevisiae expressing SARS-CoV PLpro, growth rescue. Potency, µM (doses to about 32.9 µM), for the others: at the top dose activity, positive = growth rescue, actives largely listed as activators. 330,000 compounds, 0.19% hits; calls by dose curve; also: potency is read from the fitted curve at half-maximal effect; 0% is about no effect; nearly all actives have a fitted effect of over 55% in size
# CHX counter: counter-screen for Shiga toxin inhibitors: cycloheximide protein synthesis inhibition; cell reporter, cycloheximide protein synthesis inhibition counterscreen; max response, %; 300,000 compounds, 12% hits; AID 2314; in the data active = max response mostly above about 13%, no sharp cut-off; inactive = mostly below about 14%; also: read at 38.3 µM for the half of the compounds with a filed dose; 0% is about no effect
# Pf growth 48h: inhibits P. falciparum growth in the first generation, 48 h. Potency, µM (doses to about 28.7 µM), for the others: at the top dose activity change, negative = inhibition, actives largely listed as inhibitors. P. falciparum luciferase growth in erythrocytes, 48 h. 310,000 compounds, 5.9% hits; also: potency is read from the fitted curve at half-maximal effect; % is scaled to controls: 0 for no effect and ±100 for the full control effect
#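 Luminescence readout; reporter = integrated firefly luciferase in P. falciparum. RBC culture at 2% hematocrit, 0.1% parasitemia final, 37 C/5% CO2; decreased signal taken as growth inhibition.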
# Shiga toxin inh: blocks Shiga toxin action in Vero cells; Vero cells, Shiga toxin protein synthesis inhibition reporter; AID 2315; inhibition, % at 38.7 µM; 290,000 compounds, 9.2% hits; in the data active = inhibition mostly above about 28%, no sharp cut-off; inactive = mostly below about 43%; also: 0% is about no effect
# * marks the source's active call; other numbers are inactive results; i = inactive; ? = inconclusive; / = not tested or not shown; [ ] = dose if it differs, or a comment. Unless noted, calls follow the shape of the dose curve; as a rule, active = well fitted inhibition curve with a large enough effect; inconclusive = small, poorly fitted or top-dose-only effect, or another doubt; inactive = no such curve, though single readings can be large or run the other way.
SMILES,NS1 function inh,Pf growth 96h,SARS PLpro yeast,CHX counter,Pf growth 48h,Shiga toxin inh
O=C(Cn1cnc2ccccc2c1=O)c1c[nH]c2ccccc12,-13%,6.6µM*,-11%,3,62%,-4
O=C(CCCc1nc(-c2ccccc2)no1)N1CCOCC1,-11%,29%[5.75 µM],8%,18*,37%,30
Nc1nc(SCC(=O)Nc2ccc(OCc3ccccc3)cc2)n[nH]1,2%,11%,0%,28*,19%,58*
CCN(CC)CCCCN1c2ccccc2Sc2ccccc21,0%,-3%,-1%,-6,?,-6
COc1cc2c(cc1OC)C(c1cc(Br)ccc1F)N(C(=O)CCl)CC2 (centres undefined),-10%,?,-1%,3,8.3µM*,-11
COc1ccc(/C=N/NC(=O)c2ccn[nH]2)cc1Cn1nc(C)c([N+](=O)[O-])c1C,0%,-10%,-1%,23*,6%,69*
O=Cc1ccc(N2N=C(c3ccccc3)CC2c2ccccc2)cc1 (centres undefined),15%,-1%,-2%,9,-18%,12
O=C(N1CCN(Cc2ccc3c(c2)OCO3)CC1)C(Cl)(Cl)Cl,-13%,?,1%,17*,?,67*
Cc1ccccc1OCC(=O)Nc1cccc(Cl)c1C,-7%,-98%,2%,8,35%,9
CC(=O)NCC1CCN(C(=O)C2CCC(=O)N(CCc3cccc(F)c3)C2)CC1 (centres undefined),-5%,13µM*,-1%,-4,25%,-6
Cc1ccc(SCC(=O)N2CCCC2)cc1,4%,12%,-1%,23*,70%,124*
Cc1ccccc1-n1nc(-c2ccc(N)cc2)cc1N,-5%,3%,?,7,?,4
COc1ccc(-c2cnc3n2CCCCC3)cc1,-1%,-26%,3%,8,10%,11
CCOc1ccccc1NC(=O)C1Cc2ccccc2CN1S(C)(=O)=O (centres undefined),-9%,12µM*,1%,-2,?,-21
N#C/C(=C(/O)c1ccc([N+](=O)[O-])o1)c1nc2ccccc2[nH]1,-4%,25%,-1%,0,-12%,1
O=C(Nc1cccc(O)c1)c1ccc(NC(=O)c2cccs2)cc1,-1%,-14%,8%,74*,16%,130*
Cc1ccccc1C(=O)N/N=C/c1ccccn1,7%,?,-7%,52*,-25%,68*
CCOC(=O)c1c(C)c(C(=O)NCc2ccccn2)c(C)n1CC,-2%,12%,0%,-1,-7%,-1
CCCCN1CC(=O)N2[C@H]3c4ccc(OC)cc4OC[C@@H]3[C@H](C(=O)OCC)[C@]2(C)C1=O,/,?,11%,/,-20%,/
CCSc1nnc(-c2ccccc2SC)o1,/,8.3µM*,1%,20,i,35
Cc1ccc(C(=O)Nc2nc(-c3cccnc3)cs2)o1,11%,63%,-1%,22,34%,26
COc1cccc(CC(=O)OCC(=O)NCC(=O)Nc2cccc(C)c2C)c1,/,19%,-5%,/,1%,/
CCOC(=O)c1cc2c(=O)n3cccc(C)c3nc2n(CC(C)C)c1=NC(=O)c1ccco1,2%,3.7µM*,1%,1,?,-3
CC(C)c1ccc(/C=C/C(=O)NC(=S)Nc2ccc(CN3CCOCC3)cc2)cc1,25%,5.2µM*,-6%,15*,?,12
CCc1cccc(NC(=O)CSc2nnc(Cc3ccc(OC)cc3)c(=O)[nH]2)c1,/,?,-4%,/,14%,/
CCOC(=O)c1cccc(NC(=O)CSc2nnc(-c3ccoc3C)n2CC)c1,-11%,13µM*,3%,16,-9%,-20
O=C(CC1c2ccccc2Oc2ccccc21)N1CCN(c2ccccn2)CC1,-90%,1%,-19%,-1,-16%,23
CC(=O)c1cccc(S(=O)(=O)N2CCCC(c3nc4c(nnn4Cc4ccccc4Cl)c(=O)[nH]3)C2)c1 (centres undefined),22%,1%,2%,-9,?,-7
CCN(CC)C(=O)c1cccc2nc3ccccc3nc12,-2%,14%,-1%,-2,5%,4
COCC(=O)N(C)c1nnc(-c2cnc(C)cn2)s1,1%,2%,-2%,24*,102%,61
